Screening results (PubChem BioAssay)
GCN5L2 inh: qHTS Assay for Inhibitors of GCN5L2 | Histone acetyltransferase KAT2A (Homo sapiens), Q92830 | Potency, µM (highest dose often 58.9 µM), inactives show top-dose activity change, negative = inhibition, most hits filed as inhibitors | 390,000 tested, 0.21% active | GCN5L2 HAT assay, ThioGlo1 CoA-SH fluorescence
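ThioGlo1-coupled HAT assay: 20nM GCN5L2, 70uM acetyl-CoA, 75uM H3(1-25) peptide, pH 7.5. Fluorescence read at 340/540nm at start and after 20 min at room temperature.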
PLK1 PBD inh: qHTS for Inhibitors of PLK1-PDB (polo-like kinase 1 - polo-box domain): Primary Screen | Serine/threonine-protein kinase PLK1 (Homo sapiens), P53350 | Plk1 PBD binding of FITC phosphopeptide, fluorescence polarization | Potency, µM, for the others: max response, negative = inhibition, most hits filed as inhibitors | 360,000 tested, 2.8% active; also: series mostly up to about 57 µM; nearly all actives have a fitted effect of over 65% in size
Target sequence (P53350 whole entry, looked up, the tested form may be a part): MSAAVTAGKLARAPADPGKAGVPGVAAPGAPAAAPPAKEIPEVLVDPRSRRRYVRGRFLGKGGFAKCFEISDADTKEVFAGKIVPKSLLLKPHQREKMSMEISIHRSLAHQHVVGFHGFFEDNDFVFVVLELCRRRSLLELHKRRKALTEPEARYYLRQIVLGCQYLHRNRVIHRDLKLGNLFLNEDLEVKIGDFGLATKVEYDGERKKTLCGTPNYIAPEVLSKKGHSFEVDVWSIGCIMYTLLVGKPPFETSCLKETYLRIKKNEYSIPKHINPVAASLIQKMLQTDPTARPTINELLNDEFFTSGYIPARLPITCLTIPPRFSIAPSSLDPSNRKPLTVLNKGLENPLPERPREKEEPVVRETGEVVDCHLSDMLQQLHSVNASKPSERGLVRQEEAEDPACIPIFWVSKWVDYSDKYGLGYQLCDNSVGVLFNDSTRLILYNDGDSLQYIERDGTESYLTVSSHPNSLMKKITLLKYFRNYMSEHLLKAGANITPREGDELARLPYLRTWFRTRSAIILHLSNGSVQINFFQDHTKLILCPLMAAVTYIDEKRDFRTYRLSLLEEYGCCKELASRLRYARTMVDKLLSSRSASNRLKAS
VDR inh: Inhibitors of the vitamin D receptor (VDR): qHTS; Vitamin D3 receptor (Homo sapiens), P11473; 400,000 tested, 0.93% active; VDR-SRC2-3 peptide fluorescence polarization, 2 h; Potency, µM, for inactives: max response, negative = inhibition, actives largely listed as inhibitors
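Inhibition of the VDR/SRC2-3 peptide interaction is quantified by fluorescence polarization. Compounds (23 nl, pintool) incubate with the reagents for 2 hours at ambient room temperature.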
TDP1 inh: qHTS Assay for Inhibitors of Tyrosyl-DNA Phosphodiesterase (TDP1). Tyrosyl-DNA phosphodiesterase 1 (Homo sapiens), Q9NUW8. recombinant TDP1, AlphaScreen DNA substrate cleavage. Potency, µM (titrated, usually from 130 µM), for inactives: at the top dose activity change, negative = inhibition, actives largely listed as inhibitors. 350,000 tested, 0.28% active; also: nearly all actives have a fitted effect of over 40% in size
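Steps: enzyme plus compound, 15 min RT; add biotin/phosphotyrosine-FITC oligonucleotide (15 nM final), react 5 min; add donor/acceptor beads (10 ug/ml final), 10 min; read AlphaScreen. Tdp1 at 1 nM final.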
DT40 TDP1 no CPT: qHTS for Inhibitors of human tyrosyl-DNA phosphodiesterase 1 (TDP1): qHTS in cells in absence of CPT; 420,000 tested, 15% active; DT40 Tdp1-/- hTDP1 cells, no CPT, ATP luminescence, 48 h; AID 686978, 2013; Potency, µM (titrated, usually from 46.2 µM), inactives show top-dose activity change, negative = growth inhibition, most hits filed as inhibitors; also: nearly all actives have a fitted effect of over 55% in size
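A cellular qHTS used chicken DT40 cells lacking endogenous Tdp1 but carrying stably transfected human TDP1. Compounds were applied without camptothecin, and cell growth kinetics were judged by ATP-dependent luminescence after ≥48 hr.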
DT40 TDP1 CPT: qHTS for Inhibitors of human tyrosyl-DNA phosphodiesterase 1 (TDP1): qHTS in cells in presence of CPT. chicken DT40 Tdp1-/-;hTDP1 cells + 20 nM CPT, ATP luminescence, 48 h. AID 686979, 2013. Potency, µM (series often up to 46.2 µM), for the others: at the highest dose activity change, negative = growth inhibition, most hits filed as inhibitors. 420,000 tested, 12% active; also: nearly all actives have a fitted effect of over 55% in size
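Cell growth measured by CellTiter-Glo luminescence after a minimum 48 h, 37 C compound exposure with 20 nM CPT in Tdp1-knockout DT40 cells stably expressing hTDP1, seeded 400/well; qHTS titration format.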
* marks the source's active call; other numbers are inactive results; ? = inconclusive; . = no result shown; ! = not confirmed by another sample; [ ] = dose if it differs, or a comment. The list is not random: actives were taken first. Their share in the collection is about 18%. Calls follow the shape of the dose curve; as a rule, active = well fitted curve in the direction sought with a large enough effect; inconclusive = small, poorly fitted or top-dose-only effect, or another doubt; inactive = no such curve, though single readings can be large; an effect the other way counts as inactive or inconclusive. % is scaled to controls: 0 for no effect and ±100 for the full control effect; potency is read from the fitted curve at half-maximal effect.

SMILES	GCN5L2 inh	PLK1 PBD inh	VDR inh	TDP1 inh	DT40 TDP1 no CPT	DT40 TDP1 CPT
COc1ccc(-c2cc(C(=O)Nc3ccn(Cc4ccc(C)cc4)n3)no2)cc1OC	1%	.	-5%	4%	-19%	-21%
O=C(Nc1ccc(N2CCN(C(=O)c3ccccc3)CC2)cc1)c1cc2ccccc2o1	-7%	0%	-1%	7%	5.2µM*	6.5µM*
N#Cc1ccc(C23OCCN2CCn2nc4ccccc4c23)cc1 (stereo not given)	-3%	-13%	-9%	-1%	?	?
COc1ccc(CCN2CCCn3c2nc2c3c(=O)n(CC(N)=O)c(=O)n2C)cc1OC	-25%	5%	1%	.	-9%	4%
COc1ccccc1-c1sc2ccccc2c1C#Cc1ccc(N(C)C)cc1	-5%	-14%	-4%	-4%	?	-23%
CCN(CC)CCCN(C(=O)c1cccc(C)c1)c1nc(-c2ccc(OC)cc2)cs1	-7%	-23%	-18%	.	7.3µM*	-59%
c1cc2c3c(cccc3c1)NC1(CCC3(CC1)Nc1cccc4cccc(c14)N3)N2	0%	-8%	1%	11%	13µM*	9.2µM*
Cc1cc(CNC[C@H]2O[C@@H](n3ccc(=O)[nH]c3=O)[C@H](O)[C@@H]2O)no1	.	-9%	.	.	6%	-15%
COC(=O)c1ccc(Oc2nc(NC(C)(C)C)nc(N3CCOCC3)n2)cc1	-2%	.	.	5%	.	.
OCc1c[nH]c2ccccc12	0%	-6%	-1%	2%	39µM*!	17µM*!
CN(C(=O)c1cccc(NC(=O)Cc2ccc(NC(=O)C3CCCN(C(=O)C4CCCCC4)C3)cc2)c1)C1CCCCC1 (stereo not given)	.	-2%	5%	.	?	?
CCOC(=O)C1=C(c2ccccc2)NC(SC)=C(C#N)C1c1ccco1 (stereo not given)	-1%	-18%	27%	1%	21µM*	18µM*
CN1OC[C@@H]2CN(S(=O)(=O)c3cc(Cl)cc(Cl)c3)[C@H](c3ccc(-c4ccc(C#N)cc4)cc3)C[C@@H]21	.	-6%	.	.	21µM*	?
Cc1sc2ncnc(N3CCC(C(=O)Nc4nc(-c5ccc(F)cc5)cs4)CC3)c2c1C	-6%	-7%	-19%	5%	16µM*	?
S=c1[nH]nc(CCCc2n[nH]c(=S)o2)o1	0%	21µM*	-9%	.	0%	13%
CCCCC(=O)N(C)c1c(CC)nc2c(OCC=C(C)C)cccn12	.	-14%	.	.	21µM*	?
Cc1nc2cnc(N(C)C)nc2n(C)c1=O	?	.	11%	.	-5%	10%
Cc1cccc(Nc2ncnc3c2cnn3C)c1	-2%	-3%	1%	-1%	-10%	-18%
CC(C)COc1ccc(C(=O)Nc2scc(-c3ccc(Cl)cc3Cl)c2C(N)=O)cc1	-10%	-1%	-8%	-6%	9.2µM*	16µM*
Cc1ccc(S(=O)(=O)c2c(Nc3cc(C)ccc3C)sc(C(=O)c3ccc4c(c3)OCO4)c2N)cc1	-32%	.	12%	1%	7.3µM*	6.5µM*
COC(=O)c1cc(CNC(=O)c2ccc3ccccc3n2)cc(NC(=O)c2cccc(OC)c2)c1	.	.	.	.	-14%	-1%[9.04 µM]
Cc1ccccc1N/C=C/C(=C(C#N)C#N)N(C)C	-8%	-4%	-1%	2%	-2%	-4%
CCOC(=O)c1cc(-c2ccc(OC)cc2)n(CCC(=O)Nc2cccc(C)c2C)c1C	-12%	.	5%	-2%	?	-29%
CN1CCN(NC(=O)c2cc(-c3ccc(Cl)s3)nc3ccccc23)CC1	-4%	-12%	14%	8%	15µM*	?
